target: CD276, Q5ZPR3
Sequence (Q5ZPR3 whole entry): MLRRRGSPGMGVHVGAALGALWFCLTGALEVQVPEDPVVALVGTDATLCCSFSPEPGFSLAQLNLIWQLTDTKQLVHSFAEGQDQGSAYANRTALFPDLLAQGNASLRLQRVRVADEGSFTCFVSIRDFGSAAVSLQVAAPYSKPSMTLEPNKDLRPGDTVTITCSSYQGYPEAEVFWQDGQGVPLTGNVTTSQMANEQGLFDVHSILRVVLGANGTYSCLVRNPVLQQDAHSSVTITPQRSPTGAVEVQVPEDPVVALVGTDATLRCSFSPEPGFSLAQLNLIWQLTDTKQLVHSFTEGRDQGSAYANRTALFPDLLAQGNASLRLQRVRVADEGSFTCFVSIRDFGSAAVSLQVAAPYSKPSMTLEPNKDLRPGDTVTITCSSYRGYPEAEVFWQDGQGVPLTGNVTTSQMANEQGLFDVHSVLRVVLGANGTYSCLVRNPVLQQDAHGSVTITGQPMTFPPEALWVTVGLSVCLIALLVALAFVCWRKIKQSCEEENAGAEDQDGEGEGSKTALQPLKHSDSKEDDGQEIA

| Binder | binding in a display sort |
| --- | --- |
| design_621_7e0052dc-ae49-49a0-b99f-9f3ee649cc2f_407_dldesign_0_cycle1_af2pred (protein) SEAQRLYDAAKTWADIANAAIQQAAADPSTAAVAVAAAKAAVASAKRLAEKAEKLAAKKPEYAPLAKDAKAAVAAAAAAAKAAAA | not found (inactive) |
| design_621_7e0052dc-ae49-49a0-b99f-9f3ee649cc2f_449_dldesign_0_cycle1_af2pred (protein) SSNVEKAKELARNLTESAALDPASGALAGRALLAAARNAAAALTPEQSAALAAELRAAVAANQPADPEARALFEQAAAVLAA | not found (inactive) |
| design_621_7e0052dc-ae49-49a0-b99f-9f3ee649cc2f_452_dldesign_0_cycle1_af2pred (protein) EEDERRAEELRRRAEEMLEAAKRAASLPPAERARLLGEAARVVEEARELAERDPRYRPVYDLAVAAFNALATAVGRALAAAA | not found (inactive) |
| design_621_7e0052dc-ae49-49a0-b99f-9f3ee649cc2f_501_dldesign_0_cycle1_af2pred (protein) GAEQVAFQTIVAGARHAARLENEEAAKEIAKVYADIAANLSKETQQKVLEAAKKIAKETEAGKKNGEIVVKELEKALEA | not found (inactive) |
| design_621_7e0052dc-ae49-49a0-b99f-9f3ee649cc2f_505_dldesign_0_cycle1_af2pred (protein) AAAAAARAAALAVRDKYAAKAKEYAAEAEKYAPTDARVKELLDQGKAEAAKGDAALAAGDYAAAEGYYALAYAYYSAALNRALA | not found (inactive) |
| design_621_7e0052dc-ae49-49a0-b99f-9f3ee649cc2f_590_dldesign_0_cycle1_af2pred (protein) SERKESVDAGVKAAADIGKYQAKEIAKEDPEKGAAYLKEVEETYEKALASSPEEAFALTNAAFRANAKLAAAAAAKKAAAA | not found (inactive) |
| design_621_7e0052dc-ae49-49a0-b99f-9f3ee649cc2f_591_dldesign_0_cycle1_af2pred (protein) GEEEEKKKEVIEKRQEVLKLLAEAVRVGMEADPELASKAASESLELIAKADKYLKEGKYEEALAELEKAKEYVEKMLKEAKALLAAKL | not found (inactive) |
| design_621_7e0052dc-ae49-49a0-b99f-9f3ee649cc2f_606_dldesign_0_cycle1_af2pred (protein) DVAEVLVRTAQAVARQAQAAAALSPEEALAVAQANQQTVAVLLAAAKAAGSAEAVAAAQQAQATVAAVIAAAQARLAA | binds (active) |
| design_621_7e0052dc-ae49-49a0-b99f-9f3ee649cc2f_624_dldesign_0_cycle1_af2pred (protein) AEAAKKKVEELLAKAKEEAKKALEDPANIEKYRAEMSKLIAEANRIGIASTPEVNTLAGSGIEEVLKLLDEAVKKAK | not found (inactive) |
| design_621_7e0052dc-ae49-49a0-b99f-9f3ee649cc2f_687_dldesign_0_cycle1_af2pred (protein) ALEEALERLKKQAEEAEKAGDKEAAKLAKKGAEQMEKAKTDPVAAMQALLAAAAEADKLAPKVGKVANRVAIEAIRGANAIFRAAQ | not found (inactive) |
| design_621_7e0052dc-ae49-49a0-b99f-9f3ee649cc2f_741_dldesign_0_cycle1_af2pred (protein) MEELKKAAEAAEKLAEVTLAIAKQADPKLAEKAKKLKEEVKKVYEEGKKDPSTAKEKLKELEKLSKEITELAAEASKLAVAKAA | not found (inactive) |
| design_621_7e0052dc-ae49-49a0-b99f-9f3ee649cc2f_896_dldesign_0_cycle1_af2pred (protein) SAAAAAAAAAKAVAAKTAEALVKQAEALIKEAEKSTKEEGLKLRKAAAENYKLAGTLYEQAGDTATAKKLKEEGEKVEKEAEEKA | not found (inactive) |
| design_621_7e0052dc-ae49-49a0-b99f-9f3ee649cc2f_1011_dldesign_0_cycle1_af2pred (protein) DLEKKAKEHLEKAKKLAEKAAASNAAEASVYLSQAIEEASKAVELAKKAGPELYKKYSEEATKLVQRASKAVMAKAQAAA | not found (inactive) |
| design_621_7e0052dc-ae49-49a0-b99f-9f3ee649cc2f_1041_dldesign_0_cycle1_af2pred (protein) DPAAVAAAEDMWAIAQQTWAAFTANAATITPAQARQYAAVFATAAVAMEDAARRVSPELAVGYRARAAEMRARAAAARAAAAA | not found (inactive) |
| design_621_7e0052dc-ae49-49a0-b99f-9f3ee649cc2f_1174_dldesign_0_cycle1_af2pred (protein) AEKDEIVEKLLRAAGTATYVAYAFKDDAATKAKATATNQKAREAIQLLGTDFSPEAVALAKEAIEDAEKLKAELEAAQA | not found (inactive) |
| design_621_7e0052dc-ae49-49a0-b99f-9f3ee649cc2f_1226_dldesign_0_cycle1_af2pred (protein) MEAEEYLEKAKEAAEKAKEAAAKGDLAAANAYLGKAIEYAAKAQEVGTPEIAEKANAELARAVKAVQAVAAKVAAA | not found (inactive) |
| design_621_7e0052dc-ae49-49a0-b99f-9f3ee649cc2f_1261_dldesign_0_cycle1_af2pred (protein) AADSVALGQANAEAMLAVADPSQLPAAAAAIAAASPAVAERARRIGLRLAEAAGADVAAFRAAYDAAVAAAKA | not found (inactive) |
| design_621_7e0052dc-ae49-49a0-b99f-9f3ee649cc2f_1278_dldesign_0_cycle1_af2pred (protein) AANAAEQAARLGKALASAAKNAIEAGNLESARKIAEVAVAAGEEAAELAVKYLEAEDPEAGKIFRELVEEEKARRAAEAA | not found (inactive) |
| design_621_7e0052dc-ae49-49a0-b99f-9f3ee649cc2f_1427_dldesign_0_cycle1_af2pred (protein) AAAAAEAAALAQINALTATAVAAAKDPATQPVANAALGQASALAIAQHKVDPAAGAKASQALAAGVEATAAARAAAKAAAAAAAA | not found (inactive) |
